Assay outcomes (PubChem BioAssay)
Pf growth 96h: inhibits malaria parasite growth, 96 h. 320,000 compounds, 6.9% hits. Potency, µM (series often up to 28.7 µM), most hits filed as inhibitors. P. falciparum luciferase reporter growth, 96 h
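96 h incubation, 37 C, 5% CO2, of luciferase-reporter P. falciparum-infected RBCs (2% hematocrit, 0.05% parasitemia final) with test compounds; endpoint luminescence.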
Giardia FBPA inh: inhibitors of Giardia lamblia fructose-1,6-bisphosphate aldolase; purified Giardia FBPA; Potency, µM (doses to about 59.6 µM), usual class: inhibitors; 290,000 compounds, 0.71% hits; AID 2451; also: nearly all actives have a fitted effect of over 55% in size
Target sequence (A8B2U2 whole entry, looked up): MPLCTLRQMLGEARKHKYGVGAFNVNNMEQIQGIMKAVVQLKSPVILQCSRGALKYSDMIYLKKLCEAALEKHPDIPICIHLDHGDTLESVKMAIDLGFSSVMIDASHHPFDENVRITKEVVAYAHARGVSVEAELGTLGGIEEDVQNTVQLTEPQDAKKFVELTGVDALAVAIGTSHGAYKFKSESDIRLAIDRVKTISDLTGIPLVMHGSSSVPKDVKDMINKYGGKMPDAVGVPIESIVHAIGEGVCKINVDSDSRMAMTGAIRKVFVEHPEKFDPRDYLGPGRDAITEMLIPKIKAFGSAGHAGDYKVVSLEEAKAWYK
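40 nM FBPA preincubated 10 min at RT with compound (up to 57.5 uM final), then substrate plus GAPDH/TPI/NAD/arsenate coupling and diaphorase/resazurin added. Fluorescence read after 20 min at RT, 525/598 nm.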
Sm TGR block: inhibitors of Schistosoma mansoni thioredoxin glutathione reductase; purified TGR, DTNB reduction, TNB absorbance 405 nm; Potency, µM (top dose mostly 114 µM), hits mostly inhibitors; 360,000 compounds, 3% hits; AID 485364; also: nearly all actives have a fitted effect of over 60% in size
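TGR 20 nM + NADPH 100 uM (dispensed conc.), cpd preinc 15 min RT; start with NADPH (500 uM addition) then DTNB (15 mM addition). Kinetic TNB absorbance, 405 nm filter. Four-parameter Hill fit across titration.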
HCMV antiviral: blocks human cytomegalovirus replication | AID 1259415 | HFF cells, HCMV-luciferase reporter, 72 h; hits give low values | 410,000 compounds, 4.5% hits | activity change, negative = inhibition, % at 57.5 µM; in the data active = activity change below about -60%; inconclusive = no clear call, values can overlap the other calls; inactive = above about -39%
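Steps: HFFs plated, 16 h 37C; compounds added; HCMV-luciferase added to MOI 1 PFU/cell; 72 h 37C; OneGlo reagent, 5 min room temperature; luminescence read, normalized to controls.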
Pf growth 48h: P. falciparum growth inhibition at 48 hours (one generation); P. falciparum luciferase growth in erythrocytes, 48 h; Potency, µM (series often up to 28.7 µM), actives largely listed as inhibitors; 310,000 compounds, 5.9% hits
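First compound was added to culture medium, then infected red cells at 0.1% parasitemia and 2% hematocrit (final). After incubation at 37 C under 5% CO2, luciferase detection reagent was dispensed and light output recorded.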
A number is an active result; i = inactive; ? = inconclusive; nt = no result shown; [ ] = dose if it differs, or a comment. This is a sample that favours compounds with a hit; in the whole collection about 14% have one here. Unless noted, calls follow the shape of the dose curve; as a rule, active = well fitted curve in the direction sought with a large enough effect; inconclusive = small, poorly fitted or top-dose-only effect, or another doubt; inactive = no such curve, though single readings can be large; an effect the other way counts as inactive or inconclusive.

SMILES	Pf growth 96h	Giardia FBPA inh	Sm TGR block	HCMV antiviral	Pf growth 48h
COCCn1c(SCC(=O)Nc2ccc(F)cc2F)nc2c([nH]c3ccccc32)c1=O	i	nt	i	i	i
CCOc1ccccc1NC(=O)CN(C)S(=O)(=O)c1ccc2nc(C)sc2c1	nt	nt	i	i	nt
CN(CC(=O)Nc1ccccc1C(F)(F)F)Cc1c(O)ccc2ccccc12	i	i	1µM	i	i
COCCCn1nnnc1SCC(=O)Nc1nc2ccccc2s1	i	nt	i	i	i
Cc1c(C(=O)N(Cc2ccncc2)CC2CCCO2)oc2c(F)cccc12 (stereo not given)	10.4µM	nt	i	i	i
CC1Cc2ccccc2N1S(=O)(=O)c1cccc(C(=O)Nc2cccnc2)c1 (stereo not given)	?	i	i	i	8.28µM
CC(C)CN(Cc1cc(=O)oc2cc3c(cc12)CCCC3)CC(C)C	?	i	i	i	1.31µM
CCn1c(-c2ccc(N(C)C)cc2)nc2ccccc21	?	nt	i	-96	i
Cc1cccc(C(=O)Oc2ccc(/C=N/NC(=O)c3cc(O)cc(O)c3)cc2)c1	i	i	i	?	?
O=C(NCCc1ccccc1)c1cnc2sc(N3CCCCC3)nn2c1=O	nt	nt	i	i	nt
Cc1ccc(C2C(C(=O)c3cccs3)=C(O)C(=O)N2CCN2CCOCC2)o1 (stereo not given)	?	?	20µM	i	i
O=C(CSc1nc2ccccc2n1CC(=O)N1CCCC1)N1CCN(C(=O)c2ccco2)CC1	6.6µM	i	i	i	i
CC(=O)N1CCc2cc(CNC(=O)Nc3cc(Cl)ccc3C)ccc21	nt	nt	i	i	nt
CCC(C)Sc1ccc(-c2nc3ccc(C)cn3c2NCc2ccccc2)cc1OC (stereo not given)	4.7µM	nt	i	nt	3.7µM
Cc1cc(=O)oc2c1ccc1oc(/C(=N/O)c3ccccc3)c(C)c12	nt	i	i	i	1.65µM
O=C(NCCC1=CCCCC1)c1ccc(Cl)c(S(=O)(=O)N2CCOCC2)c1	i	i	i	-66.2	5.86µM
CSCC[C@H](NC(=O)[C@H](CC(C)C)NC(=O)[C@H](CO)NC(=O)[C@H](CCC(=O)O)NC(=O)[C@H](CC(C)C)NC(=O)[C@H](Cc1ccc(O)cc1)NC(=O)[C@H](CCCCN)NC(=O)[C@H](CCCCN)NC(=O)[C@H](C)NC(=O)[C@H](CO)NC(=O)[C@H](CC(C)C)NC(=O)[C@H](CCC(N)=O)NC(=O)CNC(=O)[C@H](CC(C)C)NC(=O)[C@H](CC(C)C)NC(=O)[C@H](CCCCN)NC(=O)[C@H](CO)NC(=O)[C@H](Cc1ccccc1)NC(=O)[C@H](CC(=O)O)NC(=O)[C@H](CO)NC(=O)[C@@H](NC(=O)[C@H](Cc1ccccc1)NC(=O)[C@@H](NC(=O)CNC(=O)[C@H](CC(=O)O)NC(=O)[C@H](C)NC(=O)[C@@H](N)Cc1cnc[nH]1)C(C)C)[C@@H](C)O)C(N)=O	nt	i	nt	nt	nt
COc1cc(C(=O)OCC(=O)N2CCCCC2C)ccc1OCc1c(C)noc1C (stereo not given)	?	i	i	i	9.3µM
Cc1cccc(C)c1NC(=O)CSCc1cccc(CSCC(=O)Nc2c(C)cccc2C)n1	5.2µM	i	i	i	nt
COc1ccc(N2C(=O)CC(N(CCc3ccc(S(N)(=O)=O)cc3)C(=S)Nc3ccccc3)C2=O)cc1 (stereo not given)	?	i	i	i	?
COC(=O)c1cncn1C(C)c1ccccc1 (stereo not given)	2.1µM	i	i	i	?
COc1ccc(/C=C2\CC/C(=C\c3ccc(OC)c(OC)c3)C2=O)cc1OC	?	i	i	?	i
O=C(N/N=C/c1ccc([N+](=O)[O-])s1)c1ccccc1Br	1.7µM	nt	?	-77	?
CC(C)CN(C(=O)CN(C)C(=O)Cc1c(F)cccc1Cl)c1c(N)n(CC(C)C)c(=O)[nH]c1=O	nt	nt	nt	i	nt
O=C(c1cc(C(F)(F)F)cc(C(F)(F)F)c1)N1CCC2(CC1)CCN(c1ncccn1)CC2	nt	i	nt	nt	nt
SMILES	Pf growth 96h	Giardia FBPA inh	Sm TGR block	HCMV antiviral	Pf growth 48h
C/C(=N\Nc1cc(C(F)(F)F)ccc1Cl)c1ccccc1O	i	i	i	i	?
C#CCN[C@@H]1CCc2ccccc21	i	nt	nt	nt	i
Cc1cc(-c2ccccc2)nc(Nc2nc3c(C)cccc3c(=O)[nH]2)n1	nt	nt	nt	i	nt
Cc1c2cnn(-c3ccccc3)c(=O)c2c(C)n1CCCC(=O)Nc1cccc(F)c1	nt	nt	?	i	nt
COc1ccc(-n2nc(C(=O)NCC(=O)N3CC(C)CC(C)C3)c3ccccc3c2=O)c(OC)c1 (stereo not given)	i	i	i	i	2.08µM
O=C(CN1C(=O)c2ccccc2Sc2ccc(C(=O)N3CCOCC3)cc21)Nc1ccc(Cl)cc1F	nt	nt	i	i	nt
COc1ccc(N(CC(=O)NCCC2=CCCCC2)S(C)(=O)=O)cc1	nt	i	i	i	i
COc1ccc(NS(=O)(=O)c2ccc(N3CCOCC3)c(N)c2)cc1	i	nt	?	-70	i
Cc1ccc2nc(SCC(=O)c3ccc4c(c3)NC(=O)CO4)[nH]c2c1	?	i	i	i	?
O=C(Nc1ccc(N2CCOCC2)c(S(=O)(=O)Nc2ccccc2Cl)c1)c1ccccc1	?	nt	i	i	10.4µM
O=C(NNC(=S)NC1CCCCC1)c1ccccc1O	2.3µM	i	i	i	i
